Screens (PubChem BioAssay)
RGS7-Gao – RGS7-Galphao binding modulators, primary screen, biochemical, multiplexed bead flow cytometry; actives lie on both sides; AID 1439, 2008; 220,000 tested, 0.35% active; binding response (% of control), % at 10 µM; in the data active = binding response below about 49% or above about 150%;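 note: fluorescent Galphao held in activated GDP-AlF4 state binding bead-coupled RGS7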
GSH bead fluor – compound fluorescence on glutathione beads, profiling panel, artefact control, biophysical, 488/530 nm, flow cytometry; GSH beads flow cytometry, compound fluorescence 488/530 nm; hits give high values; fluorescence (KMESF) at 10 µM; 190,000 tested, 0.25% active; AID 1776, 2009; in the data active = fluorescence above about 89;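 note: glutathione beads carrying GST-tagged Bcl family fusion proteins plus one bare bead set; values are compound well signal with DMSO vehicle wells as background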
RGS4-Gao reg – modulators of RGS4 binding to Galphao, primary screen, biochemical, multiplexed bead flow cytometry; AID 1415, 2008; Guanine nucleotide-binding protein G(o) subunit alpha (Homo sapiens), P09471; 220,000 tested, 0.33% active; binding response (% of control), % at 10 µM; actives lie on both sides; in the data active = binding response below about 49% or above about 150%; inactive = in between;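 note: fluorescent Galphao activated with aluminum fluoride binding bead-coupled RGS4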
RGS8-Gao – RGS8-Galphao binding modulators, primary screen, biochemical, multiplexed bead flow cytometry; Guanine nucleotide-binding protein G(o) subunit alpha (Homo sapiens), P09471; actives lie on both sides; response (percent of control binding), % at 10 µM; 220,000 tested, 0.34% active; AID 1423, 2008; in the data active = response below about 60% or above about 140%; inactive = in between;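 note: Galphao activated as the GDP aluminium fluoride complex binding bead-coupled RGS8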
RGS16-Gao – modulators of RGS16 binding to Galphao, primary screen, biochemical, human proteins, multiplexed bead flow cytometry; Regulator of G-protein signaling 16 (Homo sapiens) + Guanine nucleotide-binding protein …; bead-based flow cytometry RGS16-Galphao binding, fluorescence; actives lie on both sides; binding response (% of control), % at 10 µM; 220,000 tested, 0.38% active; call rule not given here;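 note: Galphao activated by GDP with aluminum fluoride before binding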
Target sequence (O15492 whole entry, looked up): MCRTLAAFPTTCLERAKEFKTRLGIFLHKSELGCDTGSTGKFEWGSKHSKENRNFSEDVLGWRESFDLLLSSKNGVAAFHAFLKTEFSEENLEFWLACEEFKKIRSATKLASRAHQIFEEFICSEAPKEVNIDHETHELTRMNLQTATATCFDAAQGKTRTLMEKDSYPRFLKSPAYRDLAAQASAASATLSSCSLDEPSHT
Target sequence (P09471 whole entry, looked up): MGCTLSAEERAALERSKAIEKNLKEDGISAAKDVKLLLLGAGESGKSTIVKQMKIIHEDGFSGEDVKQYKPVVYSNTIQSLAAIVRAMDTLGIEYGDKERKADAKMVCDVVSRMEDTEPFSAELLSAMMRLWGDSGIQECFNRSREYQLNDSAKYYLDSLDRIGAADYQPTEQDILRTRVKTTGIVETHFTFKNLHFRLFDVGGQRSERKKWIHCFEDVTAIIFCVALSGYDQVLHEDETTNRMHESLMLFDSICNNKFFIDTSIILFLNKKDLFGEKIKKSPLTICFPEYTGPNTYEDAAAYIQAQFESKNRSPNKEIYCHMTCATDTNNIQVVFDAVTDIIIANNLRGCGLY
Avidin fluor – green autofluorescence of compounds with avidin beads – biophysical, 488/530 nm, flow cytometry, artefact control, profiling panel | compound fluorescence 488/530 nm; hits give high values | fluorescence (KMESF) at 10 µM | 220,000 tested, 0.38% active | AID 1775, 2009; in the data active = fluorescence above about 47
Biotin-avidin – disruption of biotin probe capture by avidin, counter-screen for RGS protein interaction modulators, biochemical, flow cytometry, bead-based. shares compounds with RGS16-Gao. streptavidin beads, fluorescein-biotin binding. inhibition, % at 10 µM. 1,700 tested, under 10 active. AID 1783, 2009;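 active = inhibition above 50%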;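 note: median green fluorescence of gated singlet beads compared with DMSO control wells; 0% = DMSO wells and 100% = complete loss of bead fluorescence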
RGS8-Gao confirm – RGS8-Galphao binding modulators, confirmation, biochemical, multiplexed bead flow cytometry, single concentration. shares compounds with RGS16-Gao. bead-based flow cytometry RGS8-Galphao binding, fluorescence; actives lie on both sides. binding response (% of control), % at 10 µM. 1,700 tested, 3% active. AID 1836, 2009; in the data active = binding response below about 72% or above about 130%; inactive = in between;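 note: Galphao activated as GDP AlF4 complex before binding bead RGS8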
RGS7-Gao confirm – RGS7-Galphao binding modulators, confirmation, biochemical, multiplexed bead flow cytometry, single concentration | shares compounds with RGS16-Gao | bead-based flow cytometry RGS7-Galphao binding; actives lie on both sides | AID 1837, 2009 | 1,700 tested, 7.8% active | response (percent of control binding), % at 10 µM; in the data active = response below about 75% or above about 130%; inactive = in between;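 note: fluorescent Galphao activated with GDP and aluminum fluoride binding bead-coupled RGS7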
RGS16-Gao conf – modulators of RGS16-Galphao protein binding, confirmation, biochemical, single concentration, multiplexed bead flow cytometry; shares compounds with RGS16-Gao; bead-based flow cytometry; actives lie on both sides; response (% of control binding), % at 10 µM; 1,700 tested, 4% active; in the data active = response below about 74% or above about 130%; inactive = in between;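 note: Galphao activated as the GDP aluminium fluoride complex binding bead-coupled RGS16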
RGS4-Gao confirm – modulators of RGS4-Galphao protein binding, confirmation, biochemical, single concentration, multiplexed bead flow cytometry | shares compounds with RGS16-Gao | binding response (% of control), % at 10 µM | actives lie on both sides | AID 1840, 2009 | 1,700 tested, 4% active; in the data active = binding response below about 74% or above about 130%; inactive = in between
RGS19-Gao single – regulators of RGS19-Galphao binding, confirmation, biochemical, single point, multiplexed bead flow cytometry. shares compounds with RGS16-Gao. 1,700 tested, 5% active. response (percent of control binding), % at 10 µM. bead-based flow cytometry RGS19-Galphao binding; actives lie on both sides; in the data active = response below about 50% or above about 160%; inactive = in between;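 note: 100% = no compound control and 0% = blank background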
* = called active by the depositor; ? = inconclusive; . = no result given; [ ] = another dose, or the depositor's remark. Hits are enriched below; roughly 1.2% of the tested compounds scored in any of these assays.

SMILES	RGS7-Gao	GSH bead fluor	RGS4-Gao reg	RGS8-Gao	RGS16-Gao	Avidin fluor	Biotin-avidin	RGS8-Gao confirm	RGS7-Gao confirm	RGS16-Gao conf	RGS4-Gao confirm	RGS19-Gao single
NC(=O)C1CCN(C(=O)Nc2csc3ccccc23)CC1	?	.	93	75	98	5	1	100	101	101	103	115
Cc1ccc(OCCN2C(=O)c3ccccc3C2=O)cc1	91	13	92	91	94	18	.	.	.	.	.	.
Cn1nc(C(F)(F)F)c(-c2ccc(Br)cc2)c1NC(=O)c1nccnc1C(=O)O	?	.	95	101	95	8	.	.	.	.	.	.
O=C(Cc1ccc(Cl)cc1)NNC(=S)NC(=O)c1cccnc1	93	13	93	95	95	9	.	.	.	.	.	.
CCOCCN(C(=O)c1ccccc1Cl)c1cccc(C)c1C	?	.	165*[activator]	102	153	85*	0	100	99	99	98	88
Cc1nn(Cc2ccccc2Cl)c2sc(C(=O)Nc3ccccc3N3CCOCC3)cc12	95	14	97	100	105	12	.	.	.	.	.	.
COc1ccc(C(=O)Nc2ccc(-c3cn4ccsc4n3)cc2)cc1S(=O)(=O)N1CCOCC1	-7.2*	4	-46*	17*	-56*	.	-1	98	93	99	98	98
COCCN1Cc2cccc(C(=O)NCc3ccccn3)c2C1=O	111	14	106	109	120	13	.	.	.	.	.	.
Clc1ccc(-c2csc3ncnc(Cl)c23)cc1	103	15	105	102	104	16	.	.	.	.	.	.
O=C(O)CN1CCCCC1	97	13	99	99	100	11	.	.	.	.	.	.
